Screening data from PubChem BioAssay.
PAFAH1B3 inh – blocks human PAF acetylhydrolase 1B catalytic subunit 3. AID 492972. Q15102. recombinant PAFAH1B3, FP-rhodamine probe, fluorescence polarization. 340,000 tested, 0.28% active. inhibition, % at 3.39 µM;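 active = inhibition above the screen-wide average of all tested compounds plus 3 SD, cut at about 25% in these data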;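 also: 0% = enzyme with DMSO only and 100% = wells lacking PAFAH1B3 protein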
PAFAH1B2 inh – inhibitors of human PAFAH1B2 | recombinant PAFAH1B2, FP-rhodamine activity probe, fluorescence polarization | 340,000 tested, 1.2% active | inhibition, % at 3.39 µM | P68402;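 active = inhibition above the mean of all tested compounds plus 3 SD, cut at about 24% in these data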;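 also: 0% = enzyme with DMSO and 100% = wells lacking PAFAH1B2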
pPAFAH inh – inhibitors of human plasma PAF acetylhydrolase (pPAFAH) | Q13093 | recombinant pPAFAH, FP-rhodamine probe fluorescence polarization | 330,000 tested, 1.5% active | inhibition, % at 3.39 µM | AID 463082;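 active = inhibition above the mean inhibition across the screen plus 3 SD, cut at about 25% in these data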;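 also: inhibitors block binding of the rhodamine activity-based probe so polarization drops; 0% = enzyme with DMSO and 100% = wells lacking pPAFAH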
Target sequence (Q13093 whole entry, looked up): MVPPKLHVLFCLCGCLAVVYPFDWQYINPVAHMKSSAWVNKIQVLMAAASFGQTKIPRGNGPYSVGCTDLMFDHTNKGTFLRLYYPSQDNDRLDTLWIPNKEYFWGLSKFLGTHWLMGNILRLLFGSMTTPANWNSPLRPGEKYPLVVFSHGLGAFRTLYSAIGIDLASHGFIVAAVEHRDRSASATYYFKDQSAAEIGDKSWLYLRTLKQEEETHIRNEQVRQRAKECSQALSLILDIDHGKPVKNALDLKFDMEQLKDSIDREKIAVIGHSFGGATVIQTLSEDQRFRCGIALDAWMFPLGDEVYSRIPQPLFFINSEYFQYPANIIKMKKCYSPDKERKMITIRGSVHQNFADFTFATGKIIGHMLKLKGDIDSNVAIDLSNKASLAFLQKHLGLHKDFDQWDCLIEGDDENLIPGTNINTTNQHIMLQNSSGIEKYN
PAFAH2 inh – inhibitors of human PAFAH2; Q99487; 340,000 tested, 0.99% active; inhibition, % at 3.39 µM; recombinant PAFAH2, FP-rhodamine activity probe, fluorescence polarization;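 active = inhibition above the mean over all tested compounds plus 3 SD, cut at about 30% in these data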;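 also: inhibitors block probe labeling of enzyme so polarization drops; 0% = enzyme with DMSO and 100% = wells lacking PAFAH2 protein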
LYPLA2 inh – LYPLA2 (human) inhibition in PME1 counter-screen | recombinant LYPLA2, FP-Rh probe fluorescence polarization | 320,000 tested, 0.38% active | O95372 | AID 2177 | inhibition, % at 5.9 µM;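 active = inhibition above the screen-wide mean plus 3 SD, limit set per campaign, cut at about 26% in these data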;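 also: 0% = LYPLA2 with DMSO and 100% = wells lacking LYPLA2 enzyme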
Target sequence (O95372 whole entry, looked up): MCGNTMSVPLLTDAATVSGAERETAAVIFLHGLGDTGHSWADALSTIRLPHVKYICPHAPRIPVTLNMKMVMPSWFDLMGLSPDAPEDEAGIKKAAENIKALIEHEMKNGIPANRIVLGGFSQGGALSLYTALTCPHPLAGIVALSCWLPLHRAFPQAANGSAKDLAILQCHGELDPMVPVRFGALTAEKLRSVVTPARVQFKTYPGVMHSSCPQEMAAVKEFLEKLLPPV
LYPLA1 inh – LYPLA1 (human) inhibition in PME1 counter-screen; O75608; recombinant LYPLA1, FP-Rh probe fluorescence polarization; inhibition, % at 5.9 µM; 320,000 tested, 0.16% active;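 active = inhibition above the mean of all tested compounds plus 3 SD, set per campaign, cut at about 14% in these data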;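 also: inhibitors block serine hydrolase probe labeling of LYPLA1 so polarization falls; 0% = enzyme with DMSO and 100% = wells lacking LYPLA1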
pPAFAH confirm – confirmation of human plasma PAF acetylhydrolase (pPAFAH) inhibitors | shares compounds with pPAFAH inh | recombinant pPAFAH, FP-Rh probe fluorescence polarization | inhibition, % at 3.39 µM | 2,300 tested, 72% active;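 active = mean inhibition of the triplicate above the hit cutoff set for the earlier primary screen, cut at about 25% in these data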;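 also: 0% = enzyme with DMSO and 100% = wells lacking pPAFAH enzyme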
* = called active by the depositor. Compounds with a hit are over-represented: about 2.9% of the library has one in this group of screens.

What do the screens show for `O=C1N[C@@H](Cc2c[nH]c3ccccc23)COC(=O)[C@H](Cc2ccc(F)cc2)C/C=C\C[C@H]1CC(=O)N(CCO)Cc1ccccc1`?
PAFAH1B3 inh: 6; PAFAH1B2 inh: 10; pPAFAH inh: 2; PAFAH2 inh: 3

What do the screens show for `O=C(O)c1ccc(N/N=C/c2ccc(-c3cc(Cl)ccc3Cl)o2)cc1`?
PAFAH1B3 inh: 17; PAFAH1B2 inh: 13; pPAFAH inh: 37*; PAFAH2 inh: 20; LYPLA2 inh: 7; LYPLA1 inh: 3; pPAFAH confirm: 56*

How did CC(=O)Nc1ccc(S(=O)(=O)N(CC(=O)NC2CC2)Cc2ccccc2)cc1 do in these assays?
PAFAH1B3 inh: 14; PAFAH1B2 inh: 10; pPAFAH inh: -8; PAFAH2 inh: -5

How did Cc1cc(SCC(=O)c2ccc(O)c(O)c2)nc2ccccc12 do in these assays?
PAFAH1B3 inh: 13; PAFAH1B2 inh: 2; pPAFAH inh: 42*; PAFAH2 inh: 31*; LYPLA2 inh: -8; LYPLA1 inh: -7; pPAFAH confirm: 94*

How did CCOC(=O)c1cc(-c2ccc(F)cc2)n(CCC(=O)NC2CCN(Cc3ccccc3)CC2)c1C do in these assays?
PAFAH1B3 inh: -2; PAFAH1B2 inh: 0; pPAFAH inh: 40*; PAFAH2 inh: 9; LYPLA2 inh: 4; LYPLA1 inh: -1; pPAFAH confirm: 16

Results for COc1ccc(-c2cc(C)no2)cc1S(=O)(=O)N1CCN(c2ccc([N+](=O)[O-])cc2)CC1 ?
PAFAH1B3 inh: 12; PAFAH1B2 inh: 3; pPAFAH inh: 4; PAFAH2 inh: 2; LYPLA2 inh: 26; LYPLA1 inh: 4

Results for O=C(/C=C/c1ccc(Cl)cc1)NC(=S)Nc1ccc(N2CCOCC2)c(Cl)c1 ?
PAFAH1B3 inh: -42; PAFAH1B2 inh: -19; pPAFAH inh: -5; PAFAH2 inh: -53; LYPLA2 inh: -4; LYPLA1 inh: -4

How did CC(OC(=O)c1ccccn1)C(=O)Nc1ccc2c(c1)OCCO2 (stereo unspecified) do in these assays?
PAFAH1B3 inh: 2; PAFAH1B2 inh: 0; pPAFAH inh: 48*; PAFAH2 inh: -4; LYPLA2 inh: 9; LYPLA1 inh: 7; pPAFAH confirm: 4

Results for CCc1cccc(NC(=S)N(CCOC)C(C)c2ccco2)c1 (stereo unspecified) ?
PAFAH1B3 inh: 2; PAFAH1B2 inh: 0; pPAFAH inh: -5; PAFAH2 inh: 1; LYPLA2 inh: -2; LYPLA1 inh: -2

What do the screens show for `Cc1cc(C(=O)N/N=C/c2ccc([N+](=O)[O-])o2)c(C)o1`?
PAFAH1B3 inh: 8; PAFAH1B2 inh: -1; pPAFAH inh: 42*; PAFAH2 inh: 1; LYPLA2 inh: -2; LYPLA1 inh: -7; pPAFAH confirm: 7

Results for O=C1c2ccc(-c3ccc(F)cc3OCc3ccccc3)cc2S(=O)(=O)c2cccc(C(=O)N3CCN(c4ncc(Br)cn4)CC3)c21 ?
PAFAH1B3 inh: -8; PAFAH1B2 inh: -4; pPAFAH inh: 43*; PAFAH2 inh: -6; pPAFAH confirm: 32*

Results for O=C(O)c1ccc(-c2ccc(/C=N/Nc3ccc([N+](=O)[O-])cc3)o2)cc1 ?
PAFAH1B3 inh: 10; PAFAH1B2 inh: 6; pPAFAH inh: 47*; PAFAH2 inh: 10; LYPLA2 inh: 24; LYPLA1 inh: 4; pPAFAH confirm: 38*

How did COc1cccc(-c2ncc3ccccc3c2COC(=O)N2CCCCC2)c1 do in these assays?
PAFAH1B3 inh: 0; PAFAH1B2 inh: 4; pPAFAH inh: 0; PAFAH2 inh: -2; LYPLA2 inh: 4; LYPLA1 inh: 0

How did O=S(=O)(c1ccc(F)c(F)c1)N1CCN(Cc2ccc3c(c2)OCO3)CC1 do in these assays?
PAFAH1B3 inh: 4; PAFAH1B2 inh: 5; pPAFAH inh: 5; PAFAH2 inh: -1; LYPLA2 inh: -4; LYPLA1 inh: -3

Results for Cc1ccc(N2C(=O)c3ccccc3C2C(=O)c2ccc(O)cc2O)cc1 (stereo unspecified) ?
PAFAH1B3 inh: 9; PAFAH1B2 inh: 0; pPAFAH inh: 47*; PAFAH2 inh: 9; LYPLA2 inh: 3; LYPLA1 inh: -2; pPAFAH confirm: 5

What do the screens show for `Cc1nn(-c2ccccc2)c2sc(-c3n[nH]c(=S)o3)cc12`?
PAFAH1B3 inh: 9; PAFAH1B2 inh: 4; pPAFAH inh: 52*; PAFAH2 inh: 19; LYPLA2 inh: 6; LYPLA1 inh: 9; pPAFAH confirm: 69*

How did S=C(Nc1ccc2c(c1)OCO2)N1CCN(Cc2ccco2)CC1 do in these assays?
PAFAH1B3 inh: 4; PAFAH1B2 inh: 2; pPAFAH inh: 3; PAFAH2 inh: 4; LYPLA2 inh: 5; LYPLA1 inh: 3

How did Cc1ccc(C)c(NS(=O)(=O)c2ccc3[nH]c(=O)oc3c2)c1 do in these assays?
PAFAH1B3 inh: 3; PAFAH1B2 inh: 3; pPAFAH inh: 42*; PAFAH2 inh: 4; LYPLA2 inh: -5; LYPLA1 inh: 0; pPAFAH confirm: 12

Results for CCn1c(SCC(=O)Nc2ccc3c(c2)c2ccccc2n3CC)nnc1-c1ccco1 ?
PAFAH1B3 inh: 2; PAFAH1B2 inh: 4; pPAFAH inh: 56*; PAFAH2 inh: 22; LYPLA2 inh: -8; LYPLA1 inh: -3; pPAFAH confirm: 42*

Results for C/C(CC(=O)Nc1ccc(N(C)C)cc1)=N\NC(=O)c1ccc(F)cc1 ?
PAFAH1B3 inh: 5; PAFAH1B2 inh: 0; pPAFAH inh: 1; PAFAH2 inh: -7; LYPLA2 inh: 2; LYPLA1 inh: 6

How did Cc1ccc(S(=O)(=O)N2CCN(C(=O)COC(=O)c3ccccn3)CC2)c(C)c1 do in these assays?
PAFAH1B3 inh: 4; PAFAH1B2 inh: 3; pPAFAH inh: 44*; PAFAH2 inh: 4; LYPLA2 inh: 3; LYPLA1 inh: 5; pPAFAH confirm: 0

What do the screens show for `COc1c(O)c(O)c2oc(-c3ccccc3)cc(=O)c2c1OC`?
PAFAH1B3 inh: 11; PAFAH1B2 inh: 4; pPAFAH inh: 19; PAFAH2 inh: 0; LYPLA2 inh: -3; LYPLA1 inh: -1

Results for Cc1cc(NC(=O)c2ccc(NC(=O)C(C)C)cc2)no1 ?
PAFAH1B3 inh: 3; PAFAH1B2 inh: 4; pPAFAH inh: 41*; PAFAH2 inh: 4; LYPLA2 inh: 1; LYPLA1 inh: 2; pPAFAH confirm: 4

Results for Cc1nnc(NC2(C(F)(F)F)C(=O)Nc3c2c(=O)n(C)c(=O)n3C)s1 (stereo unspecified) ?
PAFAH1B3 inh: 6; PAFAH1B2 inh: 1; pPAFAH inh: 11; PAFAH2 inh: 7; LYPLA2 inh: -5; LYPLA1 inh: -2

Results for Cc1c2cnn(CC(=O)N3CCN(c4ncccn4)CC3)c(=O)c2c(C)n1Cc1ccc(F)cc1 ?
pPAFAH inh: 5; LYPLA2 inh: 7; LYPLA1 inh: 2
